These results are taken from PubChem BioAssay.

A short description of experiment [1]: optical density shifts of acrAB sulA E. coli – strain DRC41, OD650, 48 h, E. coli filamentation inducer project, primary screen (AID 1152).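 Note: E. coli MC1000 strain DRC41 lacking acrAB efflux pump and sulA.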 The note with it: higher = more signal, called active from +8 up or from −8 down.
A short description of experiment [2]: probe aLefty1 binding on compound microarray – biochemical, small-molecule microarray, 635/667 nm fluorescence, primary screen (AID 1153).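 Note: score merges spot fluorescence with signal-to-noise ratio from the scanned slide images.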 The settings on record: higher = more signal.
Experiment [3] can be described thus: plasmodial surface anion channel blockers, osmotic lysis – cell-based, P. falciparum Indochina, OD700, 1 h, primary screen (AID 1154). The note with it: P. falciparum Indochina infected RBC osmotic lysis, higher = more signal, called active from +8 up or from −8 down.
Experiment [4] can be described thus: plasmodial surface anion channel blockers, osmotic lysis – cell-based, P. falciparum Indochina, OD700, 2 h, primary screen (AID 1155).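 Note: lysis reports solute entry through the parasite surface anion channel PSAC.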 The note with it: P. falciparum Indochina infected erythrocytes, higher = more signal, called active from +8 up or from −8 down.
Experiment [5] is described as follows: changes in parasitized red cell lysis, either direction – P. falciparum Indochina, OD700, 3 h, PSAC antagonist project, primary screen (AID 1156). The settings on record: P. falciparum-infected erythrocytes, osmotic lysis, higher = more signal, called active from +8 up or from −8 down.
Experiment [6] can be described thus: plasmodial surface anion channel blockers, osmotic lysis – cell-based, P. falciparum Indochina, OD700, 18 h, primary screen (AID 1157). The note with it: P. falciparum Indochina infected erythrocytes, osmotic lysis OD700, 18 h; higher = more signal, called active from +8 up or from −8 down.
Experiment [7] in a line: S6 kinase pathway phospho-S6 level changes – cell-based, A549, cytoblot, luminescence, serum-stimulated, primary screen (AID 1158).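 Note: serum-stimulated A549 lung adenocarcinoma cells; signal is phosphorylated S6 detected by cytoblot immunostaining with HRP secondary.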 The settings on record: 5 h, higher = more signal.
Experiment [8] deals with NADPH oxidase 2 (Homo sapiens) (UniProt P04839). The experiment is described as follows: compounds shifting NOX2 Amplex Red fluorescence – cell-based, HEK293-NOX2, PMA-stimulated, NOX inhibitor project, primary screen (AID 1159). Note: test concentration not given here. The note with it: 45 min, higher = more signal, called active from +8 up or from −8 down.
Experiment [9] deals with NADPH oxidase 4 (Homo sapiens) (UniProt Q9NPH5). Briefly: compounds shifting NOX4 Amplex Red fluorescence – cell-based, HEK293-NOX4, tetracycline-induced, NOX inhibitor project, primary screen (AID 1160). The settings on record: HEK293-NOX4, Amplex Red H2O2 fluorescence, 45 min; higher = more signal, called active from +8 up or from −8 down.
In experiment [10] the target is NADPH oxidase 5 (Homo sapiens) (UniProt Q96PH1). Briefly: compounds shifting NOX5 Amplex Red fluorescence – cell-based, HEK293-NOX5, NOX inhibitor project, primary screen (AID 1161). The note with it: HEK293-NOX5, ionomycin, 45 min, higher = more signal.
Experiment [11] can be described thus: compound effects on lung adenocarcinoma cell viability – A549, calcein-AM fluorescence, 48 h, basal, profiling panel (AID 1162). Note: test concentration not given here. The settings on record: higher = more signal.
Experiment [12] is described as follows: compound effects on differentiated 3T3-L1 adipocyte viability – cell-based, 3T3-L1 adipocytes, calcein-AM fluorescence, 48 h, basal, profiling panel (AID 1163). Note: test concentration not given here. The settings on record: 3T3-L1 adipocytes viability, higher = more signal.
Experiment [13] is described as follows: compound effects on hepatocellular carcinoma cell viability – HepG2, calcein-AM fluorescence, 48 h, basal, profiling panel (AID 1164). Note: test concentration not given here. The note with it: higher = more signal.
Experiment [14] in a line: compound effects on multiple myeloma cell viability – MM1S, calcein-AM fluorescence, 48 h, basal, profiling panel (AID 1165).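 Note: viability of MM1S multiple myeloma cells under basal unstimulated conditions; test concentration not given here.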 The note with it: higher = more signal.
Experiment [15] is described as follows: calcein-AM signal in unstimulated myeloma cells – cell-based, calcein-AM fluorescence, 48 h, PK04 Diversity Set, profiling panel (AID 1166).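 Note: cells grown under basal conditions without added stimulus; test concentration not given here.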 The note with it: RPMI8226 myeloma viability, higher = more signal.
A short description of experiment [16]: JC-1 mitochondrial signal, unstimulated HepG2 cells – cell-based, JC-1 fluorescence, 24 h, 100 nL compound, profiling panel (AID 1167). Note: test concentration not given here. The note with it: HepG2 mitochondrial potential, higher = more signal.
Experiment [17] in a line: JC-1 mitochondrial signal, unstimulated adipocytes – cell-based, JC-1 fluorescence, 3T3-L1 adipocytes, 24 h, 100 nL compound, profiling panel (AID 1168). Note: test concentration not given here. The settings on record: JC-1 mitochondrial fluorescence, higher = more signal, called active from +8 up or from −8 down.
The nature of experiment [18]: JC-1 mitochondrial signal, unstimulated myeloma cells – cell-based, JC-1 fluorescence, RPMI8226, 24 h, 100 nL compound, profiling panel (AID 1169). Note: test concentration not given here. The settings on record: JC-1 mitochondrial potential fluorescence, higher = more signal.
Experiment [19] is described as follows: JC-1 mitochondrial signal, unstimulated MM1S myeloma – cell-based, JC-1 fluorescence, 24 h, 100 nL compound, profiling panel (AID 1170). Note: test concentration not given here. The settings on record: MM1S mitochondrial potential, higher = more signal.
A short description of experiment [20]: resazurin metabolic signal in A549 cells – cell-based, resazurin fluorescence, 24 h, PK04 Diversity Set, profiling panel (AID 1171). Note: test concentration not given here. The note with it: A549 viability, higher = more signal, called active from +8 up or from −8 down.

Calls of active or inactive are those of the source.

Sequence of NADPH oxidase 2 (Homo sapiens) (P04839 whole entry, looked up): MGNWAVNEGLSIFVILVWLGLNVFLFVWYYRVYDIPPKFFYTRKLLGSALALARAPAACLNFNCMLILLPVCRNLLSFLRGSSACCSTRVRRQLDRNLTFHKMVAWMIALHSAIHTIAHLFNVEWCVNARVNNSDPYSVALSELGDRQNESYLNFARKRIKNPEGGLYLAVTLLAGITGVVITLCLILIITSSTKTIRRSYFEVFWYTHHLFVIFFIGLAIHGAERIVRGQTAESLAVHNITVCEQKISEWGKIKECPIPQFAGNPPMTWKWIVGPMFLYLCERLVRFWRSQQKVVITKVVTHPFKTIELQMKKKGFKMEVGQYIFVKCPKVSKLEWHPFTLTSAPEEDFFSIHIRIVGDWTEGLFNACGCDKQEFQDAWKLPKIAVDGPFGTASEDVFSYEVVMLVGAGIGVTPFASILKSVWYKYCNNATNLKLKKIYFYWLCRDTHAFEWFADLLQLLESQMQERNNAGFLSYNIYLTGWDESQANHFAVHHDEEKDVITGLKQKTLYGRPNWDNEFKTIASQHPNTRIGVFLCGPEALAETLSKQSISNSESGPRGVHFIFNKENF
Sequence of NADPH oxidase 4 (Homo sapiens) (Q9NPH5 whole entry, looked up): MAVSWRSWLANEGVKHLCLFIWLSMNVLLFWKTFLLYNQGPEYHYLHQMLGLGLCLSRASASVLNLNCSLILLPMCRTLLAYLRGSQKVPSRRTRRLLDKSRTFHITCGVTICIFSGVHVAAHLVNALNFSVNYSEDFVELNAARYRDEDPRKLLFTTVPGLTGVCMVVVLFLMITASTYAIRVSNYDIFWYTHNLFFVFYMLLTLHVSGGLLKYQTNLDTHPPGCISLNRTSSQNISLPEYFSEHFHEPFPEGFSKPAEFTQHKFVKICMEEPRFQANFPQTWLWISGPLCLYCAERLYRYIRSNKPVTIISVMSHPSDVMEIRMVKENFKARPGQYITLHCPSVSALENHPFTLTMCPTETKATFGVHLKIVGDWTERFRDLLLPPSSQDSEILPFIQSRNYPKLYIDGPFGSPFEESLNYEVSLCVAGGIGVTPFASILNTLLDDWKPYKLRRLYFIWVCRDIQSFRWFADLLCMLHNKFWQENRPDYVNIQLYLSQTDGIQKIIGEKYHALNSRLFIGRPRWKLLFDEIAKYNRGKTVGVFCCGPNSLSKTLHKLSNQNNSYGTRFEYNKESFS
Sequence of NADPH oxidase 5 (Homo sapiens) (Q96PH1 whole entry, looked up): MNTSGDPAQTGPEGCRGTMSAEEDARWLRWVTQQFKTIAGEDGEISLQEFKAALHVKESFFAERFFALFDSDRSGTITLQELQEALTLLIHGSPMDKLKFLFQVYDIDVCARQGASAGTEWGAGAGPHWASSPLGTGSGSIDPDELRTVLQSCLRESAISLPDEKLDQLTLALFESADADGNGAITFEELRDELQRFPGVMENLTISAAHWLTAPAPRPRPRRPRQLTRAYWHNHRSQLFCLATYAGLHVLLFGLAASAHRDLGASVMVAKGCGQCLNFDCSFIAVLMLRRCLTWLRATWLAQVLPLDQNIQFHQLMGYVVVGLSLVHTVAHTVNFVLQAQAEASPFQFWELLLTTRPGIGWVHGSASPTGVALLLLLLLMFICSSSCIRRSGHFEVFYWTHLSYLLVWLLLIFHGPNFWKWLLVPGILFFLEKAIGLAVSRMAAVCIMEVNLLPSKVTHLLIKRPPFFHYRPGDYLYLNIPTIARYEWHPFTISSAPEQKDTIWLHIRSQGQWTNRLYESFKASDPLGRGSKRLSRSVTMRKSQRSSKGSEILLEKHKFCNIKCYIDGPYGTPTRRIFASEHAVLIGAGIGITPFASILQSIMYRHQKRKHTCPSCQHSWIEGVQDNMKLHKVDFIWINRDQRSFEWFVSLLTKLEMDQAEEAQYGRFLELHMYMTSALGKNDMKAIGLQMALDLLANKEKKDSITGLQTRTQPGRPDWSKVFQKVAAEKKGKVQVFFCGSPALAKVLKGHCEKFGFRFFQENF

As for `COc1cc(CO)cc(I)c1O[C@H]1C=C(C(=O)NCCO)C[C@@H](N(CC2CCCCC2)C(=O)c2ccc(C(F)(F)F)cc2)[C@@H]1O`, the z-score in experiment [1] was 1.76 (inactive); in experiment [3], 1.05 (inactive); in experiment [4] it was 0.447 (inactive); in experiment [5] it was 1.69 (inactive); in [6] it was 0.329 (inactive); in experiment [7], 0.597. The z-score in [8] was -0.363 (inactive); in [9], 0.916 (inactive); in experiment [10], 0.686; in experiment [11], 0.608; in experiment [12] it was -0.535; in experiment [13], 1.42. Moreover, the z-score in experiment [14] was 0.639; in experiment [15] it was -0.189; in [16] it was 0.214; in experiment [17], -0.0651 (inactive); in experiment [18], -1.09; in experiment [19], -0.337. Besides, the z-score in experiment [20] was 0.126 (inactive). Also, in experiment [2], the composite z-score is -0.0547.

As for `O=C1NC(=O)C2C1C=CC(C(O)c1cc(C(F)(F)F)cc(C(F)(F)F)c1)N2Nc1ccc(Cl)cc1Cl` (stereo not given), the z-score in experiment [1] is -2.29 (inactive); in [3] it was 0.321 (inactive); in experiment [4] it was 0.168 (inactive); in experiment [5] it was -1.6 (inactive); in experiment [6], 0.998 (inactive); in [7] it was -1.41. Further, the z-score is 0.128 (inactive) in experiment [8]; -5.87 (inactive) in experiment [9]; -2.22 in experiment [10]; -3.02 in experiment [11]; 0.0578 in [12]; -2.76 in [13]. Also, the z-score in experiment [14] was -3.69; in experiment [15] it was -3.56; in [16] it was -2.94; in experiment [17], -1.19 (inactive); in experiment [18], -0.387; in [19] it was 0.4. Moreover, the z-score in experiment [20] is -1.24 (inactive). The compound further had a composite z-score in experiment [2] of 0.546.

As for `O=C1NC(=O)C2C1C=CC(C(O)c1ccc(Br)cc1)N2Nc1ccccn1` (stereo not given), the z-score was -0.325 (inactive) in experiment [1]; -0.0691 (inactive) in experiment [3]; -1.06 (inactive) in experiment [4]; 0.215 (inactive) in experiment [5]; -1.94 (inactive) in [6]; 0.599 in experiment [7]. Further, the z-score in experiment [8] was -1.54 (inactive); in [9], -2.6 (inactive); in experiment [10] it was -1.93; in [11], 0.636; in experiment [12] it was 0.805; in [13] it was 0.909. Also, the z-score in [14] is -0.0483; in [15], -0.767; in experiment [16], -0.169; in experiment [17], 0.195 (inactive); in [18], 0.698; in experiment [19], -0.273. Besides, the z-score in experiment [20] was -1.58 (inactive). The compound also yielded a composite z-score in experiment [2] of 0.5.

As for `COCC(=C=CC[C@H](O)c1ccc(OCCO)cc1)C[C@H](O)COCc1ccccc1`, the z-score in [1] was 1.19 (inactive); in [3], 16.5 (active); in experiment [4] it was 1.61 (inactive); in [5], 0.103 (inactive); in [6] it was -0.749 (inactive); in [7] it was 0.974. Further, the z-score was -1.6 (inactive) in experiment [8]; -0.65 (inactive) in [9]; -2.52 in [10]; 0.542 in experiment [11]; 1.24 in experiment [12]; 0.115 in [13]. For the same compound, the z-score in experiment [14] is -0.26; in [15] it was 0.249; in experiment [16] it was 1.07; in experiment [17], -0.801 (inactive); in experiment [18], -0.245; in experiment [19], -0.748. Moreover, the z-score in experiment [20] was 0.925 (inactive). In addition, the composite z-score in experiment [2] came to 0.179.
